Assay [1] concerns the target Peroxisome proliferator-activated receptor gamma (Homo sapiens) (UniProt P37231). The assay can be described thus: OT_PPARg_PPARgSRC1_1440: Odyssey Thera (OT) 24-hour Protein-Complementation Assay for Peroxisome Proliferator-activated Receptor Gamma/ SRC-1 Co-activator (AID 2283388; active means hit-call score of the fitted dose curve at least 0.9, where 1 is the maximum). The essentials:
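HEK293T transiently transfected with PPARg/SRC-1 split-Venus YFP fusions 48 h before dosing, then treated 24 h at 37C. Fixed cells imaged; nuclear/cytoplasmic 488 nm fluorescence ratio, gain of signal versus DMSO.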

Assay [2] can be described thus: CEETOX_H295R_11DCORT: CeeTox H295R High-throughput Steroidogenesis Assay for 11-Deoxycortisol (11DCORT) (AID 2283432).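 On AC50: 11-deoxycortisol secreted into the medium measured by LC-MS/MS.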 As to conditions: actives raise or lower the signal. A digest of the protocol: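 Human adrenal H295R cells were prestimulated with 10 uM forskolin for 48 h, then exposed to test chemical (0.1% DMSO final) for 48 h. Medium 11-deoxycortisol was quantified by MTBE extraction and HPLC-MS/MS; bidirectional fitting relative to DMSO.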

The nature of assay [3]: CEETOX_H295R_OHPREG: CeeTox H295R High-throughput Steroidogenesis Assay for OH-Pregnenolone (OHPREG) (AID 2283434). As to conditions: actives raise or lower the signal. The essentials:
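Hormone levels in spent medium were measured by tandem mass spectrometry following liquid-liquid extraction. Cells (H295R) had been forskolin-stimulated (10 uM, 48 h) before a 48 h chemical exposure at 0.1% DMSO, with activity fitted in both directions against DMSO.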

Assay [4] can be described thus: CEETOX_H295R_OHPROG: CeeTox H295R High-throughput Steroidogenesis Assay for OH-Progesterone (OHPROG) (AID 2283435). Particulars: actives raise or lower the signal. The essentials: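 H295R human adrenal cells were prestimulated 48 h with 10 uM forskolin, then exposed 48 h to test chemical (0.1% DMSO final). 17alpha-hydroxyprogesterone in medium was measured by HPLC-MS/MS after MTBE extraction; bidirectional fitting vs DMSO.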

Assay [5] in a line: CEETOX_H295R_CORTIC: CeeTox H295R High-throughput Steroidogenesis Assay for Corticosterone (CORTIC) (AID 2283437).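 Further: corticosterone secreted into medium quantified by mass spectrometry.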 As to conditions: actives raise or lower the signal. The essentials:
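Corticosterone secreted into medium is measured by reverse-phase HPLC with tandem MS following liquid-liquid extraction. Cells are forskolin-stimulated (10 uM, 48 h) before 48 h test exposure; activity fitted in both directions against DMSO.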

Assay [6] is described as follows: CEETOX_H295R_CORTISOL: CeeTox H295R High-throughput Steroidogenesis Assay for Cortisol (AID 2283438).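 Further: cortisol secreted into medium quantified by LC-MS/MS.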 Particulars: actives raise or lower the signal. A digest of the protocol:
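H295R human adrenal cells were prestimulated 48 h with 10 uM forskolin, then exposed 48 h to test chemical (0.1% DMSO final). Medium cortisol was quantified by HPLC-MS/MS after MTBE extraction; bidirectional fitting relative to DMSO baseline.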

Assay [7] in a line: CEETOX_H295R_DOC: CeeTox H295R High-throughput Steroidogenesis Assay for DOC (AID 2283439). Particulars: actives raise or lower the signal. A digest of the protocol:
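H295R adrenal cells prestimulated 48 h with 10 uM forskolin, then exposed 48 h to test chemical (0.1% DMSO final). Medium 11-deoxycorticosterone extracted with MTBE, quantified by HPLC-MS/MS; bidirectional fit versus DMSO baseline; MTT viability in same wells.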

A short description of assay [8]: CEETOX_H295R_ESTRADIOL: CeeTox H295R High-throughput Steroidogenesis Assay for Estradiol (AID 2283440).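 Further: estradiol secreted into medium quantified by LC-MS/MS after dansyl derivatisation.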 As to conditions: actives raise or lower the signal. A digest of the protocol: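 H295R cells pre-stimulated 48 h with 10 uM forskolin, then exposed 48 h to chemical in 0.1% DMSO. Medium estradiol quantified by MTBE extraction, dansyl derivatisation and HPLC-MS/MS; bidirectional fit versus DMSO; MTT viability required >/=70%.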

Assay [9] in a line: CEETOX_H295R_ESTRONE: CeeTox H295R High-throughput Steroidogenesis Assay for Estrone (AID 2283441).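 Further: estrone secreted into medium measured by LC-MS/MS after dansyl derivatization.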 Particulars: actives raise or lower the signal. The essentials:
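H295R cells; 48 h forskolin (10 uM) prestimulation; 48 h compound exposure, 0.1% DMSO final. Medium estrone: MTBE extraction, dansyl derivatization, HPLC-MS/MS. Bidirectional fit vs DMSO.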

Assay [10] in a line: CEETOX_H295R_ANDR: CeeTox H295R High-throughput Steroidogenesis Assay for Androstenedione (ANDR) (AID 2283436). Particulars: actives raise or lower the signal. The essentials:
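Read-out is androstenedione secreted into medium, measured by tandem mass spectrometry after liquid-liquid extraction. Cells were H295R, dosed for 48 h per modified OECD 456; activity fitted in both directions relative to DMSO.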

Each structure is given as a SMILES string. The source made the active and inactive calls. How the source made its calls, unless noted: active means hit-call score of the fitted dose curve at least 0.9, where 1 is the maximum; inactive means score below 0.9.

Chain of Peroxisome proliferator-activated receptor gamma (Homo sapiens) (P37231 whole entry, looked up, the tested form may be a part): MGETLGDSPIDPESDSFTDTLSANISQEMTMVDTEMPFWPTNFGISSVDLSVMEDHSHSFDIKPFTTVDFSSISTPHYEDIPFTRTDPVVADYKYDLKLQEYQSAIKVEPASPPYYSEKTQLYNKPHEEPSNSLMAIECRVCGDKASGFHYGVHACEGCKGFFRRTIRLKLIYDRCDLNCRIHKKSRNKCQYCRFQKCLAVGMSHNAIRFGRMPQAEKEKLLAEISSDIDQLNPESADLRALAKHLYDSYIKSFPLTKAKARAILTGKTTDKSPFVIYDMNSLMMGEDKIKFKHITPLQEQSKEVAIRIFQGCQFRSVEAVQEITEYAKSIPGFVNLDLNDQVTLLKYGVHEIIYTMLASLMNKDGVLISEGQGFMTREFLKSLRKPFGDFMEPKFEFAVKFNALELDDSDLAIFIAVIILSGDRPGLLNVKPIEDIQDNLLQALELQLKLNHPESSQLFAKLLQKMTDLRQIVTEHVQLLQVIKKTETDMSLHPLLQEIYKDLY

For the compound `Nc1ccc2c(c1)C(=O)c1ccccc1C2=O`, the outcome in [1], in assay [2], in assay [3], in [6] and in assay [7] was inactive. For the same compound, the AC50 (usually the midpoint of the concentration-response curve, whichever way the signal moves) is 7.84 µM (active) in assay [4] and 4.17 µM (active) in [5].
In the case of `COC(=O)c1ccc(O)cc1`, the result in [1], in assay [2], in [3], in [5], in assay [6] and in assay [7] was inactive. The compound was classed as inactive in [8] and in assay [9]. The AC50 in assay [4] is 45 µM (active).
Consider `Nc1ccc(S(=O)(=O)c2ccc(N)cc2)cc1`, for which the compound was classed as inactive in assay [1] and in assay [3]. The AC50 in assay [4] was 30.5 µM (active).
Consider `Oc1ccc2ccccc2c1N=Nc1ccccc1`, for which the outcome in [1] and in assay [3] was inactive. Besides, the concentration at half-maximal activity (AC50) is 10.7 µM (active) in assay [8] and 10.1 µM (active) in assay [9].
In the case of `NS(=O)(=O)c1cc2c(cc1Cl)NCNS2(=O)=O`, the compound was called inactive in [1].
As to `Cc1cccc(Nc2cc(Cl)nc(SCC(=O)O)n2)c1C`, the call in assay [1], in assay [10], in assay [5], in assay [6], in assay [7] and in assay [8] was inactive. Also, the result in assay [9] was inactive. The AC50 in assay [2] was 7.04 µM (active); in assay [3], 13.1 µM (active); in assay [4], 8.61 µM (active).
Consider `CC=Cc1ccc(O)c(OC)c1`, for which the compound was classed as inactive in [1] and in assay [4]. Also, in [3], the AC50 is 37.3 µM (active).
With `Cc1c(C(=O)O)c(O)cc2c1C(=O)c1c(O)c([C@@H]3O[C@H](CO)[C@@H](O)[C@H](O)[C@H]3O)c(O)c(O)c1C2=O`, the call in [1], in [2], in assay [3], in assay [4], in [5] and in assay [6] was inactive. For the same compound, the compound was called inactive in assay [7], in [8] and in [9].
Take `Cc1nc(C)nc(N2C[C@@H](C)N(c3ccnc([C@@H](C)O)n3)[C@@H](C)C2)n1`: the compound was classed as inactive in assay [2], in assay [3], in assay [4], in assay [5], in assay [6] and in [7].
With `CC1(C)CC(N=C=O)CC(C)(CN=C=O)C1` (stereo not drawn), the result in assay [1], in [3] and in assay [4] was inactive.
As to `Nc1ccccc1N`, the result in [2], in [3], in assay [4], in assay [5], in [6] and in [7] was inactive. Besides, the compound was classed as inactive in assay [8] and in [9].
